Mac1 fbg enh: CD11b/CD18-fibrinogen binding enhancement; P05107+P11215; K562 CD11b/CD18 adhesion to fibrinogen, ATPlite luminescence; activation, % at 10 µM; 0.07% of 93,000 active;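 active means 10 µM primary screen giving 50% or more activity, confirmed by 40% or more on retest at that dose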
Phagocytosis inh: blocks phagocytosis by macrophages. J774A.1 macrophage IgG-bead phagocytosis, imaging. inhibition, % at 5 µM. 0.07% of 110,000 active. AID 1029;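 active means inhibition above the mean of the plate negative controls plus 5 SD, cut at about 13% in these data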;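 further: phagocytic index as fraction of beads internalized from green versus red external bead signal; plate controls were DMSO negative control for no effect and cytochalasin-D positive control for full effect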
MRP-1 activ: activators of MRP-1; H69AR cells + doxorubicin, viability rescue, CellTiter-Glo; viability increase, % at 10 µM; 0.61% of 140,000 active;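 active means viability gain under doxorubicin at or above a set limit, the compound median plus 3 SD, cut at about 4.7% in these data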;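 further: MRP-1 overexpressing cells given doxorubicin 25 µM after compound pretreatment; 18-22 h compound pretreatment then 72 h with doxorubicin before readout; 0% = doxorubicin-only wells and 100% = vehicle-treated cells without doxorubicin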
CD11b adhes inh: blocks human CD11b/CD18 adhesion to fibrinogen. 0.54% of 93,000 active. inhibition, % at 10 µM. K562 CD11b/CD18 adhesion to fibrinogen, ATPlite luminescence; Mn2+ added to activate the integrin. AID 1497. P05107+P11215;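 active means primary inhibition of 50% or more at 10 µM, then 40% or more on retest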
Smad3 inh: Smad3 (human) transcription factor binding inhibition; TR-FRET Smad3/Dy647-FoxH1 peptide binding, europium anti-His; 0.29% of 88,000 active; inhibition, % at 25 µM; P84022;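 active means compounds that reduce the energy-transfer binding signal between the protein and its labelled peptide by more than half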;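 further: 0% = Smad3 plus labelled peptide maximal FRET and 100% = peptide-only background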
Target sequence (P84022 whole entry, looked up): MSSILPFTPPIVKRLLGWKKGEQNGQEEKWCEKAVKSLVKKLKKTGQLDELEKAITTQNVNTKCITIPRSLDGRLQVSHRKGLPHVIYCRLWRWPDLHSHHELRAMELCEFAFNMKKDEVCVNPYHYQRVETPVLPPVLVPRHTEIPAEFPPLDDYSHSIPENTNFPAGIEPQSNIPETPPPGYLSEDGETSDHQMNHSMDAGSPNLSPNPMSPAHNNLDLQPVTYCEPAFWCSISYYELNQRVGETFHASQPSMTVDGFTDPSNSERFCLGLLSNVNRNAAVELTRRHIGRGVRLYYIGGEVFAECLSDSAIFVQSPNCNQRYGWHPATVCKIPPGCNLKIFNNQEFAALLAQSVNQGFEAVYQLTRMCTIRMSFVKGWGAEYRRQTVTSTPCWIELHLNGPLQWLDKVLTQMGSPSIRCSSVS
MRP reversal: reverses drug resistance mediated by MRP; H69AR cells + 2 uM doxorubicin, CellTiter-Glo, 72 h; differential viability (reversal), % at 10 µM; 0.04% of 85,000 active;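 active means viability drop by adding the cancer drug above about 55%, with treated viability meeting a 40% cutoff, limit read from the data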;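 further: viability without doxorubicin minus viability with 2 µM doxorubicin for each compound; larger differential means the compound sensitizes cells more to doxorubicin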
An asterisk follows results filed as active; x = no result shown; ! = not active in a repeat; [ ] = another dose, or the depositor's remark. An excerpt weighted towards active compounds, which were near 1.2% of everything screened.

SMILES	Mac1 fbg enh	Phagocytosis inh	MRP-1 activ	CD11b adhes inh	Smad3 inh	MRP reversal
C=CCNc1oc(-c2cccc3ccccc23)nc1C#N	6	0	1	-26	-3	12
Cn1cnnc1SCC(=O)NN(c1ccccc1)c1ccccc1	x	27*[artifact]	0	x	x	x
O=C(NCc1ccc(Cl)cc1)C(=O)NCC1OCCN1C(=O)c1cccs1 (stereo unspecified)	5	-13	6.4*	-12	x	x
CCCCNS(=O)(=O)c1ccc2nc(SCC(=O)Nc3ccccc3Cl)[nH]c2c1	-5	-5	-1	47	x	x
NC1(C(=O)NC2(C(=O)O)CCCC2)CCCC1	x	x	x	x	-6	x
Cc1cccc(N2CCN(C(=O)Cc3ccc(-n4c(=O)[nH]c5ccsc5c4=O)cc3)CC2)c1C	x	-2	3	x	x	x
CC1CCN(C(=O)CCc2ccc(S(=O)(=O)NC(C)(C)C)cc2)CC1	-1	-1	-2	-4	2	7
COC(=O)c1ccc(O)c(Sc2cc(C(=O)OC)ccc2O)c1	-7	-1	-2	98*	-6	-3
COc1ccc(-n2c(-c3ccc(Br)cc3)c[n+]3c2CCc2ccccc2-3)cc1	x	-2	-3	x	x	x
CCCOc1ccc(CSC2=NCCN2)cc1[N+](=O)[O-]	-3	-2	-1	0	x	x
c1ccc(N2CCN(c3ccccc3)C2c2cccnc2)cc1	x	x	-4	x	-6	60*
NS(=O)(=O)c1ccc(N=Nc2cc3ccccc3c(C(=O)O)c2O)cc1	x	x	x	x	19	x
N#Cc1cc2c(nc1SCc1ccccc1)CCC2	x	x	2	x	52*[fluorescence artefact?]	4
CCOc1ccccc1CNC(=O)c1cc2oc3ccccc3c2n1CC	0	186*	7.6*	-20	-1	12
O=C(O)C1Nc2c(O)cccc2C2C=CCC12 (stereo unspecified)	73	-10	-5	-11	40	0
CCOc1ccc(OCc2cccc(C(=O)O)c2)cc1	-1	1	-2	59*	x	x
COc1ccc2c(Cl)c(C(=O)NN)sc2c1	-2	-2	-2	5	x	x
Cc1ccc(-c2noc(C3CCCN(S(=O)(=O)c4ccc5ccccc5c4)C3)n2)o1 (stereo unspecified)	53*	0	7.3*	8	10	-38
CSc1ncnc2c1ncn2[C@H]1O[C@@H](CO)[C@H](O)O[C@@H]1O	x	x	x	x	-4	x
Cc1ccc(C)c2sc(NC(=O)c3ccc(N4CCCCC4)c([N+](=O)[O-])c3)nc12	x	x	6.7*	x	x	x
CCOc1ccc2nc(SCC(=O)N3CCCc4ccccc43)sc2c1	x	x	2	x	x	x
C=CCNc1ncnc2c1[nH]c1ccccc12	-9	1	-2	29	-1	2
COc1ccc(CN2C(=O)C(O)(CC(=O)c3ccc4c(c3)OCO4)c3ccccc32)cc1OC (stereo unspecified)	-1	0	-4	12	75*	-47
Nc1nc(-c2ccccc2)c(-c2ccccc2)c(-c2nc(N)nc(-c3ccccc3)c2-c2ccccc2)n1	x	x	x	x	14	x
Cc1cccc(-c2nc(CSCC(=O)N3CCN(Cc4ccc5c(c4)OCO5)CC3)c(C)o2)c1	-5	-1	-3	81*	-8	-25
SMILES	Mac1 fbg enh	Phagocytosis inh	MRP-1 activ	CD11b adhes inh	Smad3 inh	MRP reversal
C/C(=C\C(=O)c1ccc(Br)cc1)NCc1ccc(C)cc1	-11	-1	-1	81*	4	-5
CCn1c(C)nc2cc(-c3nc4n(n3)Cc3ccccc3-4)ccc21	-10	-4	-2	98*	4	-4
CC1(C)Cc2c(sc3nnn(Cc4ccc(Cl)cc4)c(=O)c23)CO1	x	38*[artifact]	7.4*	x	x	x
COC(=O)C(NNc1ccccc1)(NC(=O)c1cccc(F)c1)C(F)(F)F (stereo unspecified)	-1	1	-1	18	x	x
COC(=O)c1sc(NC(=S)NC(=O)c2ccccc2)nc1C	5	-8	-2	21	x	x
CCC(CO)NCc1ccc2c(c1)n(C)c(=O)n2C (stereo unspecified)	-6	-1	0	-3	-16	0
CCCCCCn1ccc(=N)cc1	-5	-1	0	56*	-9	-16
c1cncc(CNCc2cccnc2)c1	x	x	x	x	-7	x
COc1ccc(Cc2nnc(NC(=O)c3c(-c4ccccc4)noc3C)s2)cc1OC	0	0	9.5*	-1	0	26
Clc1ccc(CSc2nc3ccncc3[nH]2)cc1	-18	x	2	88*	-1	-2
CCOC(=O)c1c(NC(=S)NC(=O)c2ccc(Cn3cc(Cl)cn3)o2)sc2c1CCCCC2	69*	5	-7	4	x	x
Cn1c(Sc2ccc(-c3cccnc3)n2C)ccc1-c1cccnc1	x	x	x	x	-2	x
CN(C)CCC(=O)[C@]1(O)CC[C@@H]2[C@H]3CC=C4C[C@@H](O)CC[C@]4(C)[C@@H]3CC[C@]21C	x	x	x	x	7	x
Cc1ccc(NC(=O)c2cccs2)cc1S(=O)(=O)Nc1cccc(Cl)c1	-7	-10	2	82	x	x
COc1ccccc1Oc1ccc(S(=O)(=O)NCc2ccccn2)cc1	-7	0	-1	68*	-5	-3
Cc1ccc(S(=O)(=O)NC(=O)OC23COCN2COC3)cc1	x	x	x	x	21	x
OCCSCc1cc(Cl)cc(Cl)c1O	x	x	x	x	0	x
CC(C)c1ccc2c(c1)CC[C@@H]1[C@](C)(CN)CCC[C@@]21C	x	x	x	x	12	x
O=C(CNCc1ccc(Cl)cc1)NCc1ccco1	x	-7	0	x	x	x
Cc1ccc(C(=O)NC2CCSC2=O)cc1 (stereo unspecified)	2	-2	0	-3	54*[fluorescence artefact?]	0
CCCCCCn1c(O)c(/C=C2\C=NN=C2c2ccccc2)sc1=S	x	3	5.3*	x	x	x
O=C(NC(=S)Nc1ccc(S(=O)(=O)Nc2nccs2)cc1)c1ccc(F)cc1	x	-9	0	x	x	x
O=C1C2[C@@H](c3ccccc3)N[C@@H](c3ccccc3)C1[C@@H](c1ccccc1)N[C@H]2c1ccccc1	x	x	x	x	-4	x
CCOC(=O)C1CCCN(Cc2ccc(OC)cc2OC)C1 (stereo unspecified)	-2	0	30*	-5	-3	0
CN(C)c1ccc(O)c2c1CC1CC3[C@@H](N(C)C)C(=O)C(C(N)=O)=C(O)[C@]3(O)C(=O)C1=C2O (stereo partly specified)	x	x	-4	x	55*[fluorescence artefact?]	-5
SMILES	Mac1 fbg enh	Phagocytosis inh	MRP-1 activ	CD11b adhes inh	Smad3 inh	MRP reversal
Cn1nc(-c2ccc(Cl)cc2)nc2c(=O)n(C)c(=O)nc1-2	x	x	-3	x	80*	-1
Oc1c(C=C2N=c3ccccc3=N2)sc(=S)n1C1CCCC1	31	-8	-4	-12	x	x
N#C/C(=N\O)c1nc(-c2ccccc2)cs1	-5	0	-3	66*!	3	11
O=[N+]([O-])c1cccc(/C=N/Nc2ccc3ccccc3n2)c1O	x	x	x	x	4	x
O=C1C(=O)c2ccc(-c3ccccc3)cc2-c2ccccc21	x	x	-5	x	66*[fluorescence artefact?]	1
OCCN1CCN(C(c2cccs2)c2ccc3cccnc3c2O)CC1 (stereo unspecified)	5	-4	-1	-10	7	-7
COc1ccc(-c2cc([C@H](O)[C@@H]3CCCCN3)c3ccccc3n2)cc1	x	x	x	x	12	x
Nc1nc(SCCC2CCCCC2)c2[nH]cnc2n1	x	x	x	x	12	x
CCOC(=O)C(C(=O)OCC)C1CCS(=O)(=O)C1 (stereo unspecified)	x	x	-4	x	8	2
COc1ccccc1NC(=O)NS(=O)(=O)c1ccc(C)cc1	-6	1	-1	15	16	1
N=C1C=CC(=C(c2ccc(N)cc2)c2ccc(N)cc2)C=C1	x	x	x	x	3	x
Clc1ccc(OCCSc2ncccn2)c2ccccc12	-1	0	5.0*	-2	1	2
